The supplement of paper PMC11732987, “Enantioselective OTUD7B fragment discovery through chemoproteomics screening and high-throughput optimisation” (Communications Chemistry, 2025)

Columns and labels:
Assay in all cases: log2 ratio of Biotin-Ahx-Ub-VS probe labelling (fragment/DMSO); higher = less target engagement (more negative = stronger competition), active = hit call of the paper (q ≤ 0.05, log2 ratio ≤ -1)
Conditions in all cases: compound concentration: 200 uM; treatment time: 3 h
USP42 = molecular target: T1, USP42 (UniProt Q9H9J4)
T1 sequence (whole entry): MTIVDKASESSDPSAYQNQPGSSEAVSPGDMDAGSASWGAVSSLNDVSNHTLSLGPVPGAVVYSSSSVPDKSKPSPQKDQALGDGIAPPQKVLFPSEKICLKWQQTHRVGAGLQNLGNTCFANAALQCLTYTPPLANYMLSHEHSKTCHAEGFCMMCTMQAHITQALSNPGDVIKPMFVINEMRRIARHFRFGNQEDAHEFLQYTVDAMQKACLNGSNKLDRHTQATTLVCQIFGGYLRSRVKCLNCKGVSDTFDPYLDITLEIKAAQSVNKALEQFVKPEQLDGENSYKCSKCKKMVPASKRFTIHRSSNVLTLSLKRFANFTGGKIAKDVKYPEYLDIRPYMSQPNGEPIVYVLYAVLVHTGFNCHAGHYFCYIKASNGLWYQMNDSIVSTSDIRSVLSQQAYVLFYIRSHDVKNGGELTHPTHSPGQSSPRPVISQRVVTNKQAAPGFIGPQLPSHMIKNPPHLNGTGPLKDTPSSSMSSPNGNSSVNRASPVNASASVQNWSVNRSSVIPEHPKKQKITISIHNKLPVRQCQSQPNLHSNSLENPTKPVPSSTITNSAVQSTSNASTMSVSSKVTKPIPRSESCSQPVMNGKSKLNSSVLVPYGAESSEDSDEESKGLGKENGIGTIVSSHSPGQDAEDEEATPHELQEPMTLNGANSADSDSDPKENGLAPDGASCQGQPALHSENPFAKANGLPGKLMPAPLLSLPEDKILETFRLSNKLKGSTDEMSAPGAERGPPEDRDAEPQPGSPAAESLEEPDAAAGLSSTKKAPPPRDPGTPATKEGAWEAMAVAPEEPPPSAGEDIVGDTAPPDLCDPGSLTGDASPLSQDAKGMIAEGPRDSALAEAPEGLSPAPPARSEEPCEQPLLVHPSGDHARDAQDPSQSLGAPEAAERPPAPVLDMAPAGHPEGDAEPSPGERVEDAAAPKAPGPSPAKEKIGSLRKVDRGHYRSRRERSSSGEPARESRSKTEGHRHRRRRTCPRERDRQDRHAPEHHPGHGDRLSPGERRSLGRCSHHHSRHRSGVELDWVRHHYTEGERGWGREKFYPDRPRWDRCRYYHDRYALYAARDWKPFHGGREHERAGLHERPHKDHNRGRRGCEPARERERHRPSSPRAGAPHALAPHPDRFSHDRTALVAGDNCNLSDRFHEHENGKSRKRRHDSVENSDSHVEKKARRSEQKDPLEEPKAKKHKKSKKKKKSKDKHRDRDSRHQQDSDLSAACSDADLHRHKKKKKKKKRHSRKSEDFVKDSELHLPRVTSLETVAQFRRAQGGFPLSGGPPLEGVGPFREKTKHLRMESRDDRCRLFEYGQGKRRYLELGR
How it was run: (§1)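 Using Biotin-Ahx-Ub-VS at 0.5 µM final for 1 h, DUBs were labelled in HEK293T lysate (495 µg per sample) that had first been treated in triplicate with fragment at 200 µM or vehicle for 3 h. NeutrAvidin enrichment, LysC and trypsin digestion and diaPASEF LC-MS/MS followed. Spectronaut label-free quantities were global-median-normalised. Values are average log2 fragment/vehicle ratios by unpaired t-test, using proteins with ≥2 unique peptides.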

USP46 = USP46 (UniProt P62068)
How it was run: as §1

USP47 = molecular target: T2, USP47 (UniProt Q96K76)
T2 sequence (whole entry): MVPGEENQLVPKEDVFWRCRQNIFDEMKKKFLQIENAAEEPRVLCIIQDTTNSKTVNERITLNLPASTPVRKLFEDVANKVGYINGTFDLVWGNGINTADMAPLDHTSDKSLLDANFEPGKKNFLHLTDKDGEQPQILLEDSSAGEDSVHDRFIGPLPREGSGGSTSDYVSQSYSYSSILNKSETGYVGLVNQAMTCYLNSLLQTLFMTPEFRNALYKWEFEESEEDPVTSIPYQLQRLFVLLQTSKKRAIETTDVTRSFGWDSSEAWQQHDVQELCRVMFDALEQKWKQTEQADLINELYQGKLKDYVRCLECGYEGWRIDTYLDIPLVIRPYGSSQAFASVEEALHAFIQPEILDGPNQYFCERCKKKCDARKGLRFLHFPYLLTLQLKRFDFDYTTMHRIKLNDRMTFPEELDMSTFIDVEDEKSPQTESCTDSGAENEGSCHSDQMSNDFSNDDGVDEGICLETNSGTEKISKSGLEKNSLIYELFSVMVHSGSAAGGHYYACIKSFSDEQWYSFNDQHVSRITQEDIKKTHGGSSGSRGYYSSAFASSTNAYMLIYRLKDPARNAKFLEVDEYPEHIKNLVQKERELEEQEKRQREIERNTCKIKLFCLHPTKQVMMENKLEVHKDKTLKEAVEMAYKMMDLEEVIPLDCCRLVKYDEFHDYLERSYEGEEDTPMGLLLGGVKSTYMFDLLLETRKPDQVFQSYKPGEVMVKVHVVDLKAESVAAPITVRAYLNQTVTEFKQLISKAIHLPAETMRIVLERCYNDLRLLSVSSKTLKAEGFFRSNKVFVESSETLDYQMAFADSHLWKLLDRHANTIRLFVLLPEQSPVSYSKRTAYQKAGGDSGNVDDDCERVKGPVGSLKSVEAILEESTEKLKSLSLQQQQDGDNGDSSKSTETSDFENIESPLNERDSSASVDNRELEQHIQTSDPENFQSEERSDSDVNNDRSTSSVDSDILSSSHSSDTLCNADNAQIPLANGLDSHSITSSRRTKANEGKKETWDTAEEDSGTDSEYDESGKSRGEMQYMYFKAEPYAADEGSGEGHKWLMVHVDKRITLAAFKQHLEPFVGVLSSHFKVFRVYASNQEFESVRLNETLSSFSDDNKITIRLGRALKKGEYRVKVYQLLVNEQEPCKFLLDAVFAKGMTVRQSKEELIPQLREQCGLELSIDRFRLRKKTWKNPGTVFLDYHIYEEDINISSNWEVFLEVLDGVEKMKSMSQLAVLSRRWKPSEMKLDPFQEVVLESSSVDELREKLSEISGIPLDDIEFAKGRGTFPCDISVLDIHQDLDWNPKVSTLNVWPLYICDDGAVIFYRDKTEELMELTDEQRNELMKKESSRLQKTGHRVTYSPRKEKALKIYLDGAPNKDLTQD
How it was run: as §1

USP48 = molecular target: T3, USP48 (UniProt Q86UV5)
T3 sequence (whole entry): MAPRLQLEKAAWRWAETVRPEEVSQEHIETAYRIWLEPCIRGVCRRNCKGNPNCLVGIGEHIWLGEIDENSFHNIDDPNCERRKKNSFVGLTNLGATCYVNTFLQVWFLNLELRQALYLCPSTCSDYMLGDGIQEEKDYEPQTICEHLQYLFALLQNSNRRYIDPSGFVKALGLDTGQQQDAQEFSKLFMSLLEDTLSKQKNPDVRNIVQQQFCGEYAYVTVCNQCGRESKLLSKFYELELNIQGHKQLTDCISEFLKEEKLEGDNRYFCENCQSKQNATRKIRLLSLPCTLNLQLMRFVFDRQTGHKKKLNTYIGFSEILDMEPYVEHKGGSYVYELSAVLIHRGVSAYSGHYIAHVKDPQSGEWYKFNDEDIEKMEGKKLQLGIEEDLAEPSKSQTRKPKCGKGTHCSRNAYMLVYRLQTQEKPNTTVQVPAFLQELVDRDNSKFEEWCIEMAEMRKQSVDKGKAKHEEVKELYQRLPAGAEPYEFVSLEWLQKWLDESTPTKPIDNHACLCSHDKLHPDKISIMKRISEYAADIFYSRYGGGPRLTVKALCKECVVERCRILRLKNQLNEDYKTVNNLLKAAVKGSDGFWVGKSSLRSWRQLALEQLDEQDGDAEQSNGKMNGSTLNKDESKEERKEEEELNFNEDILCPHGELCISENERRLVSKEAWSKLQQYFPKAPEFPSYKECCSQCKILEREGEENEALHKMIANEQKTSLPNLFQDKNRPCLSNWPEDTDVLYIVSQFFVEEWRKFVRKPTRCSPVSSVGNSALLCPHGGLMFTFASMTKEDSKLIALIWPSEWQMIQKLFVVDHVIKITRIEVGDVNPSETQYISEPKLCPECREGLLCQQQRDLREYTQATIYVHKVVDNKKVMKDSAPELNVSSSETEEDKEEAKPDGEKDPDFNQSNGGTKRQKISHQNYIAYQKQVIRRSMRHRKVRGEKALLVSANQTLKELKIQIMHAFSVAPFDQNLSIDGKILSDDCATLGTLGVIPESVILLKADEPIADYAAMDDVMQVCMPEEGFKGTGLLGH
How it was run: as §1

USP5 = molecular target: T4, USP5 (UniProt P45974)
T4 sequence (whole entry): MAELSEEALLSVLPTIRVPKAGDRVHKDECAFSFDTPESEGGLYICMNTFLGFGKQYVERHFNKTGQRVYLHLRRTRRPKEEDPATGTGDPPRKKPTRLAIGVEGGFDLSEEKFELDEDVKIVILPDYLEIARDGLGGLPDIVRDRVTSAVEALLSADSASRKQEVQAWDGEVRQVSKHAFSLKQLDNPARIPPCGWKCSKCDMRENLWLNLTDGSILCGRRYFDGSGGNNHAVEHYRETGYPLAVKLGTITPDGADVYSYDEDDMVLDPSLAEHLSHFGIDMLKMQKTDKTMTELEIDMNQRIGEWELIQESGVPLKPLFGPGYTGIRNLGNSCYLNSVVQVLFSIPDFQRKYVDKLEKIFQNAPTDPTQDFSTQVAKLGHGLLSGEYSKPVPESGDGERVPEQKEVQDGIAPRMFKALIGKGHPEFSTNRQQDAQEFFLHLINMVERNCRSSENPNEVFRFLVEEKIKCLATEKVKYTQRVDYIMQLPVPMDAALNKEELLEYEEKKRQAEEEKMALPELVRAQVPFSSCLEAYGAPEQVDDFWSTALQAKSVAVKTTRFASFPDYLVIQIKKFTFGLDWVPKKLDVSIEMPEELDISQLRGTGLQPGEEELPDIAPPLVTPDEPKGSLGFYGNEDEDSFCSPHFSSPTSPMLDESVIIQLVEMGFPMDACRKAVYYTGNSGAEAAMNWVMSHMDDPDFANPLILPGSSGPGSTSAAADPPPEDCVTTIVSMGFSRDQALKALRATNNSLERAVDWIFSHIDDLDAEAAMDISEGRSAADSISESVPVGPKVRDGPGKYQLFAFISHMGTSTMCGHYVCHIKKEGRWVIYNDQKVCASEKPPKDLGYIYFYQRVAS
How it was run: as §1

USP54 = USP54 (UniProt Q70EL1)
How it was run: as §1

USP7 = USP7 (UniProt Q93009)
How it was run: as §1

USP8 = molecular target: T5, USP8 (UniProt P40818)
T5 sequence (whole entry): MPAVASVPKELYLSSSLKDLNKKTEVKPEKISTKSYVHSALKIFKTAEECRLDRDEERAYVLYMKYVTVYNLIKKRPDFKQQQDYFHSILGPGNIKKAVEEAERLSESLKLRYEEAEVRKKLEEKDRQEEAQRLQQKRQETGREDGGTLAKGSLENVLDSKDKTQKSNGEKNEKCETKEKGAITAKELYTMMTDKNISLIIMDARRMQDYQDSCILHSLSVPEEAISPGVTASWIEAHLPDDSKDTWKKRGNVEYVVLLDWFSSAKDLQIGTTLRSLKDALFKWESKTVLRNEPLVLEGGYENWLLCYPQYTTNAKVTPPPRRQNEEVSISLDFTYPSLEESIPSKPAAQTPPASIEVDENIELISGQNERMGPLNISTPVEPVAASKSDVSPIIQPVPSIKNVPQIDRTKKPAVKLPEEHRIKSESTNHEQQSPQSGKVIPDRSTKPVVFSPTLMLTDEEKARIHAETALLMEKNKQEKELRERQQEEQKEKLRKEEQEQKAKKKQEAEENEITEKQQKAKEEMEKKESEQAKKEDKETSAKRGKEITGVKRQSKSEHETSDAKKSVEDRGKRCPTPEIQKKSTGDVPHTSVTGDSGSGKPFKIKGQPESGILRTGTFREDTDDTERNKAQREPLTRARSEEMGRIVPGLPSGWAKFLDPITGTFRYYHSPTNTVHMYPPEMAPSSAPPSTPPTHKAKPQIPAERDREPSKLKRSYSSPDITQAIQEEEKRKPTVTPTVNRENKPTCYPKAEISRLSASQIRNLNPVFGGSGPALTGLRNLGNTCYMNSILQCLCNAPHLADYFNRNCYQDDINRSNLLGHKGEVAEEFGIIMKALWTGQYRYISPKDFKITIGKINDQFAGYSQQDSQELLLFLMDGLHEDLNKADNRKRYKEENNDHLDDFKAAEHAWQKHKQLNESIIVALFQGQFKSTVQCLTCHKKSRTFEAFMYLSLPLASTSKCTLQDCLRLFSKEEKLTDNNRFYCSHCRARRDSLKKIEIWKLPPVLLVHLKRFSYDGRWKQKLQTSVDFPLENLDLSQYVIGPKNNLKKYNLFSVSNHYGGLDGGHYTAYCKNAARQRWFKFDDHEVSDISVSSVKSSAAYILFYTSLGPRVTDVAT
How it was run: as §1

Measured: log2 ratio of Biotin-Ahx-Ub-VS probe labelling

USP54, sequence (Q70EL1 whole entry): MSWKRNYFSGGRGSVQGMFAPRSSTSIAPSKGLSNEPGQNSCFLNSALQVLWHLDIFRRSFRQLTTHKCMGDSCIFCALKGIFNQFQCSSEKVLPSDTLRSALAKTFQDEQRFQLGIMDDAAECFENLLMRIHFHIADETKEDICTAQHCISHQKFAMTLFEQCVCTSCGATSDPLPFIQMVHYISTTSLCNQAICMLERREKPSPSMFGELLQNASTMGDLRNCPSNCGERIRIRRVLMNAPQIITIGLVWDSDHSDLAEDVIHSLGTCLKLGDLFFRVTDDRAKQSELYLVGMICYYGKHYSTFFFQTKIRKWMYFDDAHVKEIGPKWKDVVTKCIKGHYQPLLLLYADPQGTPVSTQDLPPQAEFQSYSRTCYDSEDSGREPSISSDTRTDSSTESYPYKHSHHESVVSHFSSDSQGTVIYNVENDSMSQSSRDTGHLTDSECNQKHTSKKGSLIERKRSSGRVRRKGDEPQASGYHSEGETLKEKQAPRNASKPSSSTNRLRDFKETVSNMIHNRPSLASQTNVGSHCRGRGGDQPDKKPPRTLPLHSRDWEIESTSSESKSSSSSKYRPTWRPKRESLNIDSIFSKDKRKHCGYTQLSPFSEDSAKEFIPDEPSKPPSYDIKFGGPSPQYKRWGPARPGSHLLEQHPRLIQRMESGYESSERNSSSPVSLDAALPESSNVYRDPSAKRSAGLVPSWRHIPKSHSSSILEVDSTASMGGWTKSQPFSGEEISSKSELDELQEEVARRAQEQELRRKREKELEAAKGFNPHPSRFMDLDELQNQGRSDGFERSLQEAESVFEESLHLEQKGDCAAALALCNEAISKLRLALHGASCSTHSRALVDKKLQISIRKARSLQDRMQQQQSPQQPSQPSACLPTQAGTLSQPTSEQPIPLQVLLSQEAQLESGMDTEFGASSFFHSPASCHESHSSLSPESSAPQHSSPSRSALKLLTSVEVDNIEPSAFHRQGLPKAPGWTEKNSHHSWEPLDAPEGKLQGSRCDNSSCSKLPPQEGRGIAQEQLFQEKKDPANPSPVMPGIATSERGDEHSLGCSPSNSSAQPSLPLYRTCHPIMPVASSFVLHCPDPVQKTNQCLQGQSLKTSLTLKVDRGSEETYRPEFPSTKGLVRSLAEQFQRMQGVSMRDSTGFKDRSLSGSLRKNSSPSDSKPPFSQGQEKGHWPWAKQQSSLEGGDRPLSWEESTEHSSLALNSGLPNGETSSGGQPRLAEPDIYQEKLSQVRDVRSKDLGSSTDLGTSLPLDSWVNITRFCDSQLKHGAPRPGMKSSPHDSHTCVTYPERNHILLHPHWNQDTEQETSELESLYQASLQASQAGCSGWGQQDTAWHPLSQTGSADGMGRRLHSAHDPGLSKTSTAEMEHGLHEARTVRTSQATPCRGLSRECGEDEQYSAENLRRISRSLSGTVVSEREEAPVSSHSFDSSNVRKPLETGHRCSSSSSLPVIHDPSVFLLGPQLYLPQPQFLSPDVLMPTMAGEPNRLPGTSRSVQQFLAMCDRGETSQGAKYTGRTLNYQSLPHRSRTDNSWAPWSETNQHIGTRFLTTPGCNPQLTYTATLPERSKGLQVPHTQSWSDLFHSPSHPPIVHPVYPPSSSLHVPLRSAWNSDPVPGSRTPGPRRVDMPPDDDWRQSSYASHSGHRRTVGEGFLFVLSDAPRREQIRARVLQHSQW
USP46, sequence (P62068 whole entry): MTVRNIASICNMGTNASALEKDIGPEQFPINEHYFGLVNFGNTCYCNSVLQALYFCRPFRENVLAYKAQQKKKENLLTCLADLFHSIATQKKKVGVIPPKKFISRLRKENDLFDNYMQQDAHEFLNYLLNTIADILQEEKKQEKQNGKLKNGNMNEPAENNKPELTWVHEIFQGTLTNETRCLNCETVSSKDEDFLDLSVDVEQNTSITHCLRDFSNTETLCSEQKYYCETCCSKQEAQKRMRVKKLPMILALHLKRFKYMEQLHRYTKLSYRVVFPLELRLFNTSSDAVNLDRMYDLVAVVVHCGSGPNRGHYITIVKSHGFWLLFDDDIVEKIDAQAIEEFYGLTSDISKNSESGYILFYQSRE
USP7, sequence (Q93009 whole entry, looked up): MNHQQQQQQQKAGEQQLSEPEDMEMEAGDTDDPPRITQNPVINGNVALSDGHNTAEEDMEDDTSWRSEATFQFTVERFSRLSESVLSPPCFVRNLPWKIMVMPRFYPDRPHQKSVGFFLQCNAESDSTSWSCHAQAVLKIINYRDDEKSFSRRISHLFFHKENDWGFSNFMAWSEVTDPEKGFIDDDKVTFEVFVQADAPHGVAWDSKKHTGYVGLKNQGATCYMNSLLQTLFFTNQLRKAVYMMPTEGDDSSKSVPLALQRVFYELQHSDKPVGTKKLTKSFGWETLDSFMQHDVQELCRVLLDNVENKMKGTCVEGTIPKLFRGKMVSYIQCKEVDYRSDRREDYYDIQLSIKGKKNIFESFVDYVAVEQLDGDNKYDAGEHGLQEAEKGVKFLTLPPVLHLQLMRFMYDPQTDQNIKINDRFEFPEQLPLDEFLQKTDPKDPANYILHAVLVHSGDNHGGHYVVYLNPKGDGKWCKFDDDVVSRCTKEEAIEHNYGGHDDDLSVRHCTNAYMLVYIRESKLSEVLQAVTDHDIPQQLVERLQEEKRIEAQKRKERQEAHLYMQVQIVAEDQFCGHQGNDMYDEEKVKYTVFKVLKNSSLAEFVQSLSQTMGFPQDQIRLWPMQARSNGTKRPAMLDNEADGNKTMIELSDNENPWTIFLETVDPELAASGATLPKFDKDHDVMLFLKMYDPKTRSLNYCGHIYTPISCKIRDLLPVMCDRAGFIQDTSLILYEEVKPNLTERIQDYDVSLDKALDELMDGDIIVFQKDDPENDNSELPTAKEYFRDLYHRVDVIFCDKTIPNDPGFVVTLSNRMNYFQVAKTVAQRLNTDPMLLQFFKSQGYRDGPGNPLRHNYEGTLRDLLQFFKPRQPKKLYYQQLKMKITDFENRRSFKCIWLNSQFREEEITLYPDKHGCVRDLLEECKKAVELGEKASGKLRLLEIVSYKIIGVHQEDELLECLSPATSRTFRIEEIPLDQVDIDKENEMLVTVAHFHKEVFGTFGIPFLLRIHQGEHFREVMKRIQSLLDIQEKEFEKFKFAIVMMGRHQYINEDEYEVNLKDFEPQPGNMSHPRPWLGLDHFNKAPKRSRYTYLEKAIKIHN

CC(NC(=O)CCl)c1cccc2ccccc12 (stereo not drawn)
inactive: USP42 -0.241 | USP46 0.159 | USP47 -0.308 | USP48 -0.368 | USP5 0.225 | USP54 0.115 | USP7 -0.339 | USP8 -0.651
